Assay results reported in PubChem BioAssay (NCATS).
Results filed as inconclusive are left out. A call without a number means that no potency is given here. Activity calls are given as the source filed them. The call rests on the fitted dose curve; in most records, active means well fitted inhibition curve with a large enough effect; inconclusive means small, poorly fitted or top-dose-only effect; inactive means flat fitted curve, though single readings scatter.

system: DFO2036; assay: qHTS profiling for inhibitors of Plasmodium falciparum proliferation (AID 504749); further: nearly all actives have a fitted effect of over 60% in size; conditions: P. falciparum in erythrocytes, SYBR Green DNA, 72 h; series mostly up to 28.7 µM
Method in brief: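 SYBR Green fluorescence of parasite DNA, read after lysis and overnight dark incubation, measured growth over 72 h in erythrocyte culture at 0.3% parasitemia and 2.5% hematocrit. Data normalised to DMSO and 0.29 uM artemisinin, with plate-drift correction.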
Potency means the concentration at half of the fitted maximal effect.

| SMILES | Potency |
| --- | --- |
| CCCCCCCCCCCCCCCC(=O)OC[C@H](O)[C@H]1OC[C@@H](O)[C@@H]1O | inactive |
| CCCCC(=O)OCC(=O)[C@]1(O)Cc2c(O)c3c(c(O)c2[C@H](OC2CC(NC(=O)C(F)(F)F)C(O)C(C)O2)C1)C(=O)c1c(OC)cccc1C3=O (stereo not given in full) | 2510 nM (active) |
| C[C@H]1OC(OC2C(O)[C@@H](O)C(OC3C(O)[C@@H](O)C(O)O[C@@H]3CO)O[C@@H]2CO)[C@H](O)C(O)C1N[C@H]1C=C(CO)[C@@H](O)[C@H](O)C1O (stereo not given in full) | inactive |
| CCN(CC)CC(=O)Nc1c(C)cc(C)cc1C | inactive |
| CC(=O)N[C@H]1[C@H](O[C@@H]2c3ccc(c(Cl)c3)Oc3cc4cc(c3O[C@@H]3O[C@H](CO)[C@@H](O)[C@H](O)C3C)Oc3ccc(cc3Cl)C[C@H]3NC(=O)[C@@H](N)c5ccc(O)c(c5)Oc5cc(O)cc(c5)[C@H](NC3=O)C(=O)N[C@H]4C(=O)N[C@H]3C(=O)N[C@@H]2C(=O)N[C@@H](C(=O)O)c2cc(O)cc(O[C@H]4O[C@H](CO)[C@@H](O)C(O)[C@@H]4O)c2-c2cc3ccc2O)O[C@H](CO)[C@@H](O)[C@@H]1O (stereo not given in full) | inactive |
| NC(=O)c1ncn(C2OC(CO)C(O)C2O)c1N (stereo not given) | inactive |
| C[C@H]1[C@@H](OC(=O)CCC(=O)O)OC2OC3(C)CC[C@H]4[C@H](C)CC[C@@H]1[C@@]24OO3 (stereo not given in full) | 3.5 nM (active) |
| CC1(Cn2ccnn2)[C@H](C(=O)O)N2C(=O)C[C@H]2S1(=O)=O (stereo not given in full) | inactive |
| CN(C)CC/C=C1\c2ccccc2COc2ccc(CC(=O)O)cc21 | inactive |
| CCCC(=O)O[C@]1(C(=O)COC(C)=O)CC[C@H]2C3C[C@H](F)C4=CC(=O)C=CC4(C)[C@@]3(F)[C@@H](O)CC21C (stereo not given in full) | inactive |
| OCCN1CC(O)C(O)C(O)C1CO (stereo not given) | inactive |
| COc1cc2c(cc1O)CCN[C@@]21CS[C@H]2c3c(OC(C)=O)c(C)c4c(c3C(COC1=O)N1C2C2c3c(cc(C)c(OC)c3O)CC([C@@H]1O)N2C)OCO4 (stereo not given in full) | 0.9 nM (active) |
| CC(CCC(=O)O)C1CCC2C3C(=O)C[C@@H]4CC(=O)CC[C@@]4(C)C3CC(=O)[C@]12C (stereo not given in full) | inactive |
| C[n+]1c2cc(N)ccc2cc2ccc(N)cc21 | 355 nM (active) |
| O=C(OC[C@@H]1O[C@@](O)(COC(=O)c2cccnc2)[C@H](OC(=O)c2cccnc2)[C@H]1OC(=O)c1cccnc1)c1cccnc1 | inactive |
| O=[N+]([O-])O[C@H]1CO[C@H]2[C@@H]1OC[C@H]2O | inactive |
| COc1cccc(OC)c1C(=O)NC1C(=O)N2C1SC(C)(C)C2C(=O)O (stereo not given) | inactive |
| NC[C@@H]1O[C@H](OC2[C@@H](CO)O[C@@H](OC3[C@H](O)[C@H](N)C[C@H](N)[C@H]3OC3O[C@H](CO)[C@@H](O)[C@H](O)[C@@H]3N)[C@H]2O)C(N)[C@H](O)[C@@H]1O (stereo not given in full) | inactive |
| Cc1ccc(S(=O)(=O)NC(=O)NC(C)Cc2ccccc2)cc1 (stereo not given) | inactive |
| OCCOC[C@H]1O[C@H](OCCO)[C@H](OCCO)[C@@H](OCCO)[C@@H]1OCCO (tested in a mixture with another compound) | inactive |

| SMILES | Potency |
| --- | --- |
| C[S+](C)CC[C@H](N)C(=O)O | inactive |
| CC[C@@H]1/C=C(\C)C[C@H](C)C[C@H](OC)[C@H]2O[C@@](O)(C(=O)C(=O)N3CCCC[C@H]3C(=O)O[C@H](/C(C)=C/[C@@H]3CC[C@H](Cl)[C@H](OC)C3)[C@H](C)[C@@H](O)CC1=O)[C@H](C)C[C@@H]2OC | inactive |
| NC(=O)C1CC2(NC(=O)NC2=O)c2cc(F)ccc2O1 (stereo not given) | inactive |
| CN1[C@@H]2CC[C@@H]1CC(OC(=O)[C@H](CO)c1ccccc1)C2 (stereo not given in full) | inactive |
| CC[C@@]1(O)C[C@H](O[C@H]2C[C@@H](N(C)C)[C@@H](O[C@H]3C[C@@H](O)[C@@H](O[C@H]4CCC(=O)[C@@H](C)O4)[C@@H](C)O3)[C@@H](C)O2)c2c(cc3c(c2O)C(=O)c2c(O)cccc2C3=O)[C@H]1C(=O)OC | 178 nM (active) |
| CCCCCCCCCCCC(=O)OCC(O)C1OCC(O)C1O (stereo not given) | inactive |
| C/C1=C2/[N-]C(C(CC(N)=O)[C@@]2(C)CCC(=O)NCC(C)OP(=O)([O-])O[C@H]2[C@@H](O)[C@@H](n3cnc4cc(C)c(C)cc43)O[C@@H]2CO)[C@]2(C)N=C(/C(C)=C3N=C(/C=C4N=C1C(CCC(N)=O)C\4(C)C)[C@@H](CCC(N)=O)[C@]\3(C)CC(N)=O)[C@@H](CCC(N)=O)[C@]2(C)CC(N)=O.CC(=O)O.[Co] (stereo not given in full) | inactive |
| CC1(C)OC[C@@H]2O[C@@]3(C(=O)O)OC(C)(C)O[C@@H]3[C@@H]2O1 | inactive |
| Cc1ccccc1N1C(=O)c2cc(N)ccc2N/C1=C\F | inactive |
| CCC(C(=O)O)C1OC(C(C)C(O)C(C)C(=O)C(CC)C2OC3(C=CC(O)C4(CCC(C)(C5CCC(O)(CC)C(C)O5)O4)O3)C(C)CC2C)C(C)CC1C (stereo not given) | 126 nM (active) |
| O=C1C(I)=CC(=C(c2cc(I)c(O)c(I)c2)c2ccccc2C(=O)O)C=C1I | inactive |
| NC(=O)NC(CCC(=O)O)C(=O)O (stereo not given) | inactive |
| COC1CC2CCC(C)[C@](O)(O2)C(=O)C(=O)N2CCCCC2C(=O)OC(C(C)CC2CCC(O)C(OC)C2)CC(=O)C(C)/C=C(/C)C(O)C(OC)C(=O)C(C)CC(C)C=CC=C/C=C\1C (stereo not given in full) | 1410 nM (active) |
| CC(=O)OCC(=O)[C@@]1(O)CCC2C3C[C@H](C)C4=CC(=O)C=CC4(C)C3C(O)CC21C (stereo not given in full) | inactive |
| CN[C@H](C)CCC=C(C)C | 398 nM (active) |
| CC1(C)C2CC[C@]1(C)[C@@H](O)C2 | inactive |
| OCC1O[C@H](Oc2ccc(O)cc2)C(O)C(O)C1O (stereo not given in full) | inactive |
| Nc1nc(F)nc2c1ncn2[C@@H]1O[C@H](CO)[C@@H](O)[C@H]1O | inactive |
| CC1OC(OC2CCC3(C)C(CCC4C3CC(O)C3(C)C(C5=CC(=O)OC5)CCC43O)C2)CC(O)C1OC1CC(O)C(OC2CC(O)C(OC3OC(CO)C(O)C(O)C3O)C(C)O2)C(C)O1 (stereo not given) | inactive |
| CC1OC(OCC2OC(Oc3c(-c4ccc(OCCO)c(OCCO)c4)oc4cc(OCCO)cc(O)c4c3=O)C(O)C(O)C2O)[C@@H](O)C(O)C1O (stereo not given in full) | inactive |
